Assay [1] in a line: nuclear p53 accumulation, HPV+ cells – imaging, p53-positive nuclei imaging, 24 h, 48 h (AID 1508601). The following applies: 24/48 h.
For assay [2], the target named is Cellular tumor antigen p53 (Homo sapiens) (UniProt P04637). The assay is described as above. Conditions: 24/48 h, stronger effect = higher value.
[3] abbreviates: measured here: cell number at 24 h, Library stock concentration: 3.33 mM.
The mark [4] stands for this setting: measured here: cell number at 24 h, Library stock concentration: 10 mM.
The mark [5] stands for this setting: measured here: cell number at 48 h, Library stock concentration: 3.33 mM.
Setting [6] is: measured here: cell number at 48 h, Library stock concentration: 10 mM.
Where [7] appears, read: Library stock concentration: 3.33 mM.
[8] abbreviates: Library stock concentration: 10 mM.
Setting [9] is: measured here: p53 positive nuclei at 24 h, Library stock concentration: 3.33 mM.
Where [10] appears, read: measured here: p53 positive nuclei at 24 h, Library stock concentration: 10 mM.

Molecules are shown by their SMILES. The campaign covered roughly 5,700 compounds. About 85 (1%) were called active. This is one part of a sample in which actives are shown more often than they occur. No stated cut-off is given here; in the data, active means p53-positive nuclei above about 36% (passing the limit was not always enough); inactive means the rest.

Cellular tumor antigen p53 (Homo sapiens), sequence (P04637 whole entry, looked up): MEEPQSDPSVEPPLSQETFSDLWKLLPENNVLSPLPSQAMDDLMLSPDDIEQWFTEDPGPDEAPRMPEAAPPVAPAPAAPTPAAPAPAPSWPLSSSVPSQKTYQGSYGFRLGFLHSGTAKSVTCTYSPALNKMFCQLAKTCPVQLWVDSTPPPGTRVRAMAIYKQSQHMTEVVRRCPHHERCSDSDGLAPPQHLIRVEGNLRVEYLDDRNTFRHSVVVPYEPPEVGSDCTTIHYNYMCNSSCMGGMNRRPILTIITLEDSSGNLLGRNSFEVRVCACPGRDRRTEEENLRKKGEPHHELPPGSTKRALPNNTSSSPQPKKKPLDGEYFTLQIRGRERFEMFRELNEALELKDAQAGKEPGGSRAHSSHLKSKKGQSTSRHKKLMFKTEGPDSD

As to `CCc1cnn2c(NCc3ccc[n+]([O-])c3)cc(N3CCCCC3CCO)nc12` (stereo not drawn), the nuclei count, normalised in assay [1] (measured here: cell number at 24 h, Library stock concentration: 80 uM) amounted to 30.2%; in assay [1] (measured here: cell number at 24 h, Library stock concentration: 400 uM), 27.8%; in assay [1] (measured here: cell number at 24 h, Library stock concentration: 2 mM) it was 24.5%; in assay [1] (setting [3]), 27.3%; in assay [1] (setting [4]) it was 30.5%; in assay [1] (measured here: cell number at 48 h, Library stock concentration: 80 uM), 20.4%. Besides, the nuclei count, normalised in assay [1] (measured here: cell number at 48 h, Library stock concentration: 400 uM) turned out to be 19.3%; in assay [1] (measured here: cell number at 48 h, Library stock concentration: 2 mM) it was 16.3%; in assay [1] (setting [5]) it was 18.9%; in assay [1] (setting [6]), 20.6%. Besides, the p53-positive nuclei, normalised was 51.1% (active) in assay [2] (Library stock concentration: 80 uM); 35% (inactive) in assay [2] (Library stock concentration: 400 uM); 42% (inactive) in assay [2] (Library stock concentration: 2 mM); 36.1% (inactive) in assay [2] (setting [7]); 26.7% (inactive) in assay [2] (setting [8]); 9.51% in assay [2] (measured here: p53 positive nuclei at 24 h, Library stock concentration: 80 uM). The p53-positive nuclei, normalised in assay [2] (measured here: p53 positive nuclei at 24 h, Library stock concentration: 400 uM) came out at 6.74%; in assay [2] (measured here: p53 positive nuclei at 24 h, Library stock concentration: 2 mM), 7.45%; in assay [2] (setting [9]) it was 8.9%; in assay [2] (setting [10]), 2.01%.
Consider `COc1cccc2c(C)cc(N3CCC[C@H]3CO)nc12`, for which the nuclei count, normalised is 96.3% in assay [1] (measured here: cell number at 24 h, concentration not given here) and 98.1% in assay [1] (measured here: cell number at 48 h, concentration not given here). Also, the p53-positive nuclei, normalised in assay [2] (concentration not given here) is -0.0398% (inactive); in assay [2] (measured here: p53 positive nuclei at 24 h, concentration not given here) it was 0.0977%.
For `COc1ccc(CNc2nc(N3CCCC3CO)ncc2C(=O)NCc2ncccn2)cc1Cl` (stereo not drawn), the values for the nuclei count, normalised in assay [1] (setting [3]) and in assay [1] (setting [5]) were 112% and 104%, respectively. For the same compound, the p53-positive nuclei, normalised in assay [2] (setting [7]) was -0.102% (inactive); in assay [2] (setting [9]) it was -0.198%.
Turning to `CCCCCCCCCCCCCC=CC(O)C(CO)N(C)C` (stereo not drawn), the nuclei count, normalised in assay [1] (measured here: cell number at 24 h, Library stock concentration: 500 nM) came to 120%; in assay [1] (measured here: cell number at 24 h, Library stock concentration: 1.5 uM), 110%; in assay [1] (measured here: cell number at 24 h, Library stock concentration: 4.6 uM), 117%; in assay [1] (measured here: cell number at 24 h, Library stock concentration: 13.7 uM), 108%; in assay [1] (measured here: cell number at 24 h, Library stock concentration: 41 uM), 110%; in assay [1] (measured here: cell number at 24 h, Library stock concentration: 123 uM), 122%. In addition, the nuclei count, normalised worked out at 122% in assay [1] (measured here: cell number at 24 h, Library stock concentration: 370 uM); 118% in assay [1] (measured here: cell number at 24 h, Library stock concentration: 1.111 mM); 102% in assay [1] (measured here: cell number at 24 h, Library stock concentration: 3.333 mM); 35.8% in assay [1] (setting [4]); 115% in assay [1] (measured here: cell number at 48 h, Library stock concentration: 500 nM); 109% in assay [1] (measured here: cell number at 48 h, Library stock concentration: 1.5 uM). The nuclei count, normalised in assay [1] (measured here: cell number at 48 h, Library stock concentration: 4.6 uM) turned out to be 107%; in assay [1] (measured here: cell number at 48 h, Library stock concentration: 13.7 uM), 107%; in assay [1] (measured here: cell number at 48 h, Library stock concentration: 41 uM) it was 110%; in assay [1] (measured here: cell number at 48 h, Library stock concentration: 123 uM) it was 114%; in assay [1] (measured here: cell number at 48 h, Library stock concentration: 370 uM), 116%; in assay [1] (measured here: cell number at 48 h, Library stock concentration: 1.111 mM), 112%. The nuclei count, normalised in assay [1] (measured here: cell number at 48 h, Library stock concentration: 3.333 mM) was determined as 109%; in assay [1] (setting [6]) it was 22.2%. Further, the p53-positive nuclei, normalised is -0.17% (inactive) in assay [2] (Library stock concentration: 500 nM); -0.126% (inactive) in assay [2] (Library stock concentration: 1.5 uM); -0.0366% (inactive) in assay [2] (Library stock concentration: 4.6 uM); -0.121% (inactive) in assay [2] (Library stock concentration: 13.7 uM); -0.00454% (inactive) in assay [2] (Library stock concentration: 41 uM); -0.0524% (inactive) in assay [2] (Library stock concentration: 123 uM). The p53-positive nuclei, normalised in assay [2] (Library stock concentration: 370 uM) was 0.0673% (inactive); in assay [2] (Library stock concentration: 1.111 mM) it was -0.00344% (inactive); in assay [2] (Library stock concentration: 3.333 mM) it was -0.0281% (inactive); in assay [2] (setting [8]), 3.77% (inactive); in assay [2] (measured here: p53 positive nuclei at 24 h, Library stock concentration: 500 nM), -0.148%; in assay [2] (measured here: p53 positive nuclei at 24 h, Library stock concentration: 1.5 uM), -0.148%. The p53-positive nuclei, normalised in assay [2] (measured here: p53 positive nuclei at 24 h, Library stock concentration: 4.6 uM) is -0.148%; in assay [2] (measured here: p53 positive nuclei at 24 h, Library stock concentration: 13.7 uM), -0.019%; in assay [2] (measured here: p53 positive nuclei at 24 h, Library stock concentration: 41 uM), -0.0213%; in assay [2] (measured here: p53 positive nuclei at 24 h, Library stock concentration: 123 uM) it was -0.148%; in assay [2] (measured here: p53 positive nuclei at 24 h, Library stock concentration: 370 uM), -0.0899%; in assay [2] (measured here: p53 positive nuclei at 24 h, Library stock concentration: 1.111 mM) it was -0.0918%. In addition, the p53-positive nuclei, normalised in assay [2] (measured here: p53 positive nuclei at 24 h, Library stock concentration: 3.333 mM) is -0.0113%; in assay [2] (setting [10]), 3.53%.
